According to PubChem BioAssay AID1479144 (National Center for Advancing Translational Sciences (NCATS), 2020):
Records with an inconclusive call do not appear. A number with no mark means an inactive call. Activity calls are given as the source filed them. Calls come from the whole dose curve.

Assay: Confirmatory qHTS for Vero E6 cytotoxicity: counterscreen for inhibitors of SARS-S pseudo-typed particle cell entry
Conditions: cell viability; series mostly up to 57.1 µM; activity change, negative = cytotoxicity: at the top concentration

Row | Compound | activity change, negative = cytotoxicity | Potency
1 | CNCCCC12CCC(c3ccccc31)c1ccccc12 | -14.6% | 
2 | CC(=O)OCC1=C(C(=O)O)N2C(=O)[C@@H](NC(=O)Cc3cccs3)[C@H]2SC1 | 4.91% | 
3 | COc1cc([C@@H]2c3cc4c(cc3C(O[C@@H]3O[C@@H]5CO[C@@H](c6cccs6)OC5[C@H](O)[C@H]3O)C3COC(=O)[C@@H]32)OCO4)cc(OC)c1O (stereo partly drawn) |  | 24.1 µM (active)
4 | COc1c(OCCCN2CCOCC2)ccc2c3n(c(=NC(=O)c4cnc(N)nc4)nc12)CCN3 | -8.49% [at 11.2 µM] | 
5 | CC[C@H](C)C(=O)O[C@H]1C[C@@H](C)C=C2C=C[C@H](C)[C@H](CC[C@@H]3C[C@@H](O)CC(=O)O3)[C@H]21 |  | 9.61 µM (active)
6 | COc1cc2nccc(Oc3ccc(NC(=O)NC4CC4)c(Cl)c3)c2cc1C(N)=O | 3.84% | 
7 | Cc1nn(C)c2c1C(c1ccccc1F)=NCC(=O)N2C | 0% | 
8 | Cc1cc(-n2c(=O)[nH]c(=O)n(C)c2=O)ccc1Oc1ccc(S(=O)(=O)C(F)(F)F)cc1 | -23.2% | 
9 | CCC(C)(C)C(=O)O[C@H]1C[C@@H](C)C=C2C=C[C@H](C)[C@H](CC[C@@H]3C[C@@H](O)CC(=O)O3)[C@H]21 |  | 5.41 µM (active)
10 | CCN(CC)Cc1cc(Nc2ccnc3cc(Cl)ccc23)ccc1O | -2.14% | 
11 | Nc1ccn([C@@H]2O[C@H](CO)[C@@H](O)C2(F)F)c(=O)n1 | 0% | 
12 | CC(=O)Oc1ccccc1C(=O)Nc1ncc([N+](=O)[O-])s1 |  | 9.61 µM (active)
13 | COc1cc(N)c(Cl)cc1C(=O)NC1CCN(CCCOc2ccc(F)cc2)CC1OC (stereo not drawn) | 4.05% | 
14 | CC(C)(C)NC(=O)[C@H]1CC[C@H]2[C@@H]3CC[C@H]4NC(=O)C=C[C@]4(C)[C@H]3CC[C@]12C | 0.628% | 
15 | C[n+]1c2cc(N)ccc2cc2ccc(N)cc21 (tested in a mixture with another compound) |  | 10.8 µM (active)
16 | Cc1c(N)nc(C(CC(N)=O)NCC(N)C(N)=O)nc1C(=O)NC(C(=O)NC(C)C(O)C(C)C(=O)NC(C(=O)NCCc1nc(-c2nc(C(=O)NCCCN[C@@H](C)c3ccccc3)cs2)cs1)C(C)O)C(O[C@@H]1O[C@@H](CO)[C@@H](O)[C@H](O)[C@@H]1O[C@H]1O[C@H](CO)[C@@H](O)[C@H](OC(N)=O)[C@@H]1O)c1cnc[nH]1 (stereo partly drawn) | 0% | 
17 | CCCN1C[C@H](C)[C@@H](O)[C@](C)(O)[C@@H](CC)OC(=O)[C@H](C)[C@@H](O[C@H]2C[C@@](C)(OC)[C@@H](O)[C@H](C)O2)C(C)[C@@H](O[C@@H]2O[C@H](C)C[C@H](N(C)C)[C@H]2O)[C@](C)(O)C[C@H]1C (stereo partly drawn) | -15.3% | 

Row | Compound | activity change, negative = cytotoxicity | Potency
18 | CCCCN=C(N)N=C(N)N | 0% | 
19 | O=C1CCc2ccc(OCCCCN3CCN(c4cccc(Cl)c4Cl)CC3)cc2N1 | -1.16% | 
20 | O=c1ccc2ccccc2o1 | 0% | 
21 | CCc1c2c(nc3ccc(OC(=O)N4CCC(N5CCCCC5)CC4)cc13)-c1cc3c(c(=O)n1C2)COC(=O)[C@]3(O)CC | 0% | 
22 | CN1CCC(=C2c3ccccc3CCc3sccc32)CC1 | 1.55% | 
23 | COc1cc(NS(C)(=O)=O)ccc1Nc1c2ccccc2nc2ccccc12 |  | 12.1 µM (active)
24 | C/C=C(/C)C(=O)O[C@H]1C(C)=CC23C(=O)C(C=C(CO)[C@@H](O)[C@]12O)[C@H]1[C@@H](C[C@H]3C)C1(C)C (stereo partly drawn) | 3.6% | 
25 | CCn1cc(C(=O)O)c(=O)c2cc(F)c(N3CCNC(C)C3)c(F)c21 (stereo not drawn) | -17.7% | 
26 | COc1cccc2c1C(=O)c1c(O)c3c(c(O)c1C2=O)C[C@@](O)(C(C)=O)C[C@@H]3O[C@H]1C[C@H](N)[C@H](O)[C@H](C)O1 |  | 13.6 µM (active)
27 | CN(C/C=C/c1ccccc1)Cc1cccc2ccccc12 | -9.07% | 
28 | CCOc1ccc(Cc2nccc3cc(OCC)c(OCC)cc23)cc1OCC |  | 27.1 µM (active)
29 | CC[C@@]1(O)C(=O)OCc2c1cc1n(c2=O)Cc2c-1nc1ccccc1c2/C=N/OC(C)(C)C |  | 17.1 µM (active)
30 | CCCCCCOC(=O)NC(=N)c1ccc(NCc2nc3cc(C(=O)N(CCC(=O)OCC)c4ccccn4)ccc3n2C)cc1 | 0% | 
31 | O=C(Nc1ccc([N+](=O)[O-])cc1Cl)c1cc(Cl)ccc1O |  | 0.857 µM (active)
32 | CCN1CCN(Cc2ccc(Nc3ncc(F)c(-c4cc(F)c5nc(C)n(C(C)C)c5c4)n3)nc2)CC1 | 0% | 
33 | CN(C)CCC=C1c2ccccc2C(C)(C)c2ccccc21 | 0% | 
